Bioassay records (PubChem BioAssay)
Pf Dd2 growth – blocks growth of Plasmodium falciparum Dd2 parasites. P. falciparum Dd2 growth, SYBR Green, 72 h; hits give low values. activity change, % at 10 µM. 2.3% of 94,000 active. AID 1159554; in the data active = activity change below about -80%; inconclusive = no clear call, values can overlap the other calls
T cruzi growth-1 – inhibitors of T. cruzi proliferation; T. cruzi beta-gal in NIH3T3, GalScreen luminescence, 90 h; inhibition, % at 8.34 µM; 5.9% of 77,000 active; AID 624255;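 active = mean inhibition above about 93%, with at least 55% of replicates each passing it, limit read from the data, passing the limit was not always enough; inconclusive = only one of those two conditions holds; inactive = neither condition holds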
C diff HTS – inhibitors of Clostridium difficile growth | Clostridium difficile clinical isolate growth, OD600, 24 h; hits give low values | growth activity, negative = inhibition, % at 16 µg/mL (by protocol) | 0.25% of 86,000 active | AID 1259249;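 active = mean growth activity at or below -80% and every replicate also at or below -80%; inconclusive = mean at or below -80% but some replicate above -80%; inactive = mean growth activity above -80%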
T cruzi growth-2 – Trypanosoma cruzi proliferation inhibition | T. cruzi beta-gal in NIH3T3, GalScreen luminescence, 90 h | 72% of 5,600 active | inhibition, % at 8.35 µM | shares compounds with T cruzi growth-1 | AID 651739;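 active = mean replicate inhibition above about 95% and at least 55% of replicates individually reaching it, limit read from the data; inconclusive = only one of the two criteria is met; inactive = neither criterion is met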
T cruzi growth-3 – Trypanosoma cruzi proliferation inhibition | shares compounds with T cruzi growth-1 | T. cruzi beta-gal in NIH3T3, GalScreen luminescence, 90 h | inhibition, % at 2.09 µM | 21% of 5,600 active | AID 651740;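 active = mean inhibition above about 95%, with at least 55% of replicates also reaching it, limit read from the data; inconclusive = meets just one of the two conditions; inactive = meets neither condition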
3T3 cytotox – kills mouse NIH/3T3 fibroblasts; NIH/3T3 viability, CellTiter-Glo ATP luminescence, 90 h; AID 651742; shares compounds with T cruzi growth-1; cytotoxicity (signal decrease), % at 8.35 µM; 14% of 5,600 active;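 active = mean signal decrease across replicates above about 35% based on untreated-well scatter, with enough replicates individually passing, limit read from the data; inconclusive = no rule stated though some were filed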
NIH3T3 tox 2 – cytotoxicity in mouse NIH/3T3 fibroblasts. NIH/3T3 viability, CellTiter-Glo ATP luminescence, 90 h. shares compounds with T cruzi growth-1. inhibition, % at 24.9 µM. 56% of 5,600 active;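 active = mean loss of cell viability signal at or above a set limit, and enough replicates individually reaching it; inconclusive = meets only the mean limit or only the replicate share; inactive = meets neither condition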
Of the large screens only hits and unclear results are named; the others gave an inactive call (follow-up assays come after a bar, where shown); ! = not confirmed by another sample. Most compounds without a hit are left out; they make up all but 6.7% or so of the library.

CN(C)C(=O)c1ccc(-c2ccc3c(c2)[C@@H]2[C@@H](CCN2Cc2ccc4c(c2)OCO4)[C@H](CO)N3)cc1	none
CN1C(=O)c2cc(NC(=O)c3ccc(F)cc3)ccc2OC[C@H]2O[C@H](CC(=O)O)CC[C@H]21	none
Cc1ccc(S(=O)(=O)N2CC[C@@H]3[C@@H](CO)Nc4ccc(C#Cc5cccc(F)c5)cc4[C@@H]32)cc1	T cruzi growth-1 99 | T cruzi growth-2 101 | T cruzi growth-3 108 | 3T3 cytotox 39 | NIH3T3 tox 2 57
C[C@@H]1CN([C@H](C)CO)S(=O)(=O)c2ccc(C#Cc3ccccc3)cc2O[C@H]1CN(C)C(=O)Nc1ccccc1	T cruzi growth-1 122 | T cruzi growth-2 109 | T cruzi growth-3 inactive | 3T3 cytotox 37 | NIH3T3 tox 2 50
C[C@@H]1CCCCO[C@H](CN(C)Cc2ccc(C(=O)Nc3ccccc3N)cc2)[C@@H](C)CN([C@H](C)CO)C(=O)c2cc(NS(=O)(=O)c3ccc(F)cc3)ccc2O1	Pf Dd2 growth inconclusive
C/C=C/c1ccc([C@H]2[C@@H](CO)N(c3nc(CC)cs3)[C@H]2CNC(C)C)cc1	T cruzi growth-1 98.1 | T cruzi growth-2 98.2 | T cruzi growth-3 inactive | 3T3 cytotox inactive | NIH3T3 tox 2 103.2
OC[C@@H]1[C@H](c2ccc(-c3cccnc3)cc2)[C@H]2CN(CC3CCOCC3)CCCCN12	T cruzi growth-1 97 | T cruzi growth-2 inconclusive | T cruzi growth-3 inactive | 3T3 cytotox inactive | NIH3T3 tox 2 inactive
CCCC#Cc1ccc([C@H]2[C@@H](CO)N3C(=O)CN(S(=O)(=O)Cc4ccccc4)C[C@@H]23)cc1	none (no result: T cruzi growth-1)
COc1cccc(-c2ccc([C@@H]3[C@H](CO)N4CCCCN(Cc5cncnc5)C[C@@H]34)cc2)c1	none
CCC(=O)N1[C@H](CN(C)C(C)=O)[C@H](c2ccc(C3=CCCC3)cc2)[C@@H]1CO	none (no result: T cruzi growth-1)
C[C@@H]1CN([C@H](C)CO)S(=O)(=O)c2ccc(Br)cc2O[C@@H]1CN(C)Cc1ccncc1	none
C[C@H](CO)N1C[C@H](C)[C@@H](CN(C)Cc2ccc(Cl)c(Cl)c2)Oc2ccc(NC(=O)Cc3ccccc3)cc2C1=O	none
CN1C(=O)c2cc(NC(=O)c3ccc(Cl)cc3)ccc2OC[C@H]2O[C@H](CC(=O)NCc3cccc(F)c3)CC[C@@H]21	none
C/C=C/c1ccc2c(c1)O[C@@H](CN(C)C(=O)c1ccc(F)cc1)[C@H](C)CN([C@H](C)CO)S2(=O)=O	none (no result: T cruzi growth-1, C diff HTS)
Cc1ccc(S(=O)(=O)N(C)C[C@@H]2OCCCC[C@H](C)Oc3ccc(NC(=O)Nc4ccccc4)cc3C(=O)N([C@H](C)CO)C[C@@H]2C)cc1	Pf Dd2 growth inconclusive, T cruzi growth-1 106 | T cruzi growth-2 106 | T cruzi growth-3 inactive | 3T3 cytotox inactive | NIH3T3 tox 2 inactive
CC(C)NC(=O)Nc1ccc2c(c1)C(=O)N([C@H](C)CO)C[C@H](C)[C@H](CN(C)C(=O)c1ccncc1)OCCCC[C@H](C)O2	none
Cc1ccc(S(=O)(=O)Nc2ccc3c(c2)C(=O)N([C@@H](C)CO)C[C@H](C)[C@H](CN(C)C(=O)Nc2ccc(C(F)(F)F)cc2)OCCCC[C@H](C)O3)cc1	none (no result: T cruzi growth-1)
C[C@@H]1CN([C@H](C)CO)C(=O)c2cc(C#Cc3ccccc3)cnc2O[C@H]1CN(C)C(=O)c1ccccc1F	none (no result: T cruzi growth-1)
C[C@@H]1CN([C@H](C)CO)C(=O)c2cc(NS(=O)(=O)c3cccs3)ccc2O[C@@H](C)CCCCO[C@H]1CN(C)Cc1ccc(Cl)c(Cl)c1	T cruzi growth-1 125 | T cruzi growth-2 inactive | T cruzi growth-3 115 | 3T3 cytotox 61 | NIH3T3 tox 2 106
C[C@@H]1CN([C@H](C)CO)C(=O)c2cc(C#CC(C)(C)O)cnc2O[C@@H]1CN(C)C(=O)c1ccccc1F	none
Cc1ccc(S(=O)(=O)N(C)C[C@H]2Oc3cc(C#Cc4ccccc4)ccc3S(=O)(=O)N([C@H](C)CO)C[C@H]2C)cc1	none (no result: T cruzi growth-1)
O=C(c1ccccn1)N1CC[C@H]2[C@H](CO)Nc3ccc(-c4ccc(F)cc4)cc3[C@H]21	T cruzi growth-1 inconclusive | T cruzi growth-2 108 | T cruzi growth-3 98 | 3T3 cytotox inactive | NIH3T3 tox 2 29
Cc1ccc(S(=O)(=O)Nc2ccc3c(c2)C(=O)N([C@H](C)CO)C[C@H](C)[C@@H](CN(C)C(=O)Nc2ccc(C(F)(F)F)cc2)OCCCC[C@@H](C)O3)cc1	T cruzi growth-1 101 | T cruzi growth-2 105 | T cruzi growth-3 inactive | 3T3 cytotox inactive | NIH3T3 tox 2 inactive
C[C@@H]1CN([C@@H](C)CO)C(=O)Cc2cc(NC(=O)CCN3CCOCC3)ccc2O[C@@H]1CN(C)Cc1ccc(C(F)(F)F)cc1	none
CCc1csc(N2[C@H](C#N)[C@H](c3ccc(C4=CCCC4)cc3)[C@@H]2CO)n1	T cruzi growth-1 101.6 | T cruzi growth-2 106.9 | T cruzi growth-3 112.5 | 3T3 cytotox inactive | NIH3T3 tox 2 36.2
C[C@@H]1CCCCO[C@H](CN(C)C(=O)C2CCCCC2)[C@H](C)CN([C@H](C)CO)C(=O)c2cc(NS(=O)(=O)c3ccc(Cl)cc3)ccc2O1	T cruzi growth-1 inconclusive | T cruzi growth-2 105 | T cruzi growth-3 inactive | 3T3 cytotox inactive | NIH3T3 tox 2 52
C[C@H]1CN([C@@H](C)CO)S(=O)(=O)c2ccc(-c3cccc(F)c3)cc2O[C@H]1CN(C)C(=O)c1cccc(F)c1	none
Cc1noc(C)c1S(=O)(=O)Nc1ccc2c(c1)C(=O)N([C@@H](C)CO)C[C@@H](C)[C@H](CN(C)C(=O)Nc1ccc(C(F)(F)F)cc1)OCCCC[C@H](C)O2	none
O=C(Nc1ccc(-c2ccccc2)cc1)[C@@H]1[C@@H](CO)[C@@H]2Cn3c(cccc3=O)[C@H]1N2Cc1cncnc1	none
CS(=O)(=O)N1CCCCN2[C@H](C1)[C@H](c1ccc(C3=CCCC3)cc1)[C@@H]2CO	T cruzi growth-1 inconclusive | T cruzi growth-2 inactive | T cruzi growth-3 inactive | 3T3 cytotox inactive | NIH3T3 tox 2 inactive
C[C@H](CO)N1C[C@H](C)[C@H](CN(C)C(=O)CCC(F)(F)F)OCCCC[C@H](C)Oc2ccc(NS(=O)(=O)c3ccc(Cl)cc3)cc2C1=O	T cruzi growth-1 103 | T cruzi growth-2 109 | T cruzi growth-3 inactive | 3T3 cytotox inactive | NIH3T3 tox 2 inactive
C[C@H]1CCCCO[C@@H](CN(C)C(=O)Nc2ccccc2)[C@@H](C)CN([C@@H](C)CO)C(=O)c2cc(NC(=O)C3CCCCC3)ccc2O1	none
CN1c2ccc(-c3ccc(F)cc3)cc2[C@@H]2[C@@H](CCN2C(=O)c2ccncc2)[C@H]1CO	none
COc1ccc(CN2CC3(CCN(Cc4ccccn4)CC3)c3c(n(C)c4cc(OC)ccc34)[C@H]2CO)cc1	none (no result: T cruzi growth-1, C diff HTS)
O=C(O)C[C@H]1C[C@@H]2c3cc(NC(=O)Nc4ccccc4)ccc3O[C@@H]2[C@@H](CO)O1	none
COc1ccccc1-c1ccc2c(c1)O[C@@H](CN(C)S(=O)(=O)c1ccccc1)[C@H](C)CN([C@H](C)CO)S2(=O)=O	Pf Dd2 growth -82, T cruzi growth-1 inconclusive | T cruzi growth-2 105 | T cruzi growth-3 inactive | 3T3 cytotox 37 | NIH3T3 tox 2 39
C[C@@H]1CN([C@@H](C)CO)C(=O)c2cc(-c3ccc(F)cc3)cnc2O[C@H]1CN(C)C(=O)NC1CCCC1	none
O=C(C[C@H]1CC[C@H]2[C@@H](COC[C@H](O)CN2C(=O)Nc2ccc(Cl)c(Cl)c2)O1)NCc1ccncc1	T cruzi growth-1 153.0, C diff HTS -97.0! | T cruzi growth-2 109.6 | T cruzi growth-3 inactive | 3T3 cytotox inactive | NIH3T3 tox 2 inactive
